Results as given in PubChem BioAssay (NCI).
Compounds without any hit were thinned out: in the full panel of roughly 83,000, 20% have a hit.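 The endpoint reported here, percent growth, reads 100 for growth as untreated, 0 for no net growth and -100 for all cells dead.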 Values without a mark were called inactive. The source made the active and inactive calls. How the source made its calls: active means growth percent below 10; inactive means the rest.

Key:
Assay in all cases: NCI-60 one-dose screen, 48 h (100 = growth as untreated, 0 = no growth, -100 = all killed)
Settings in all cases: 10 µM unless noted
T-47D breast = test system: T-47D breast
BT-549 breast = test system: BT-549 breast
MDA-MB-435 melanoma = test system: MDA-MB-435 melanoma
SW-620 colon = test system: SW-620 colon
MCF7 breast = test system: MCF7 breast
HCT-116 colon = test system: HCT-116 colon
HCC-2998 colon = test system: HCC-2998 colon
KM12 colon = test system: KM12 colon

Row | SMILES | growth (T-47D breast) | growth (BT-549 breast) | growth (MDA-MB-435 melanoma) | growth (SW-620 colon) | growth (MCF7 breast) | growth (HCT-116 colon) | growth (HCC-2998 colon) | growth (KM12 colon)
1 | C=C(C)[C@@H]1CC[C@]2(C(=O)N[C@@H](Cc3ccccc3)C(=O)OC)CC[C@]3(C)[C@H](CC[C@@H]4[C@@]5(C)CCC(=O)C(C)(C)[C@@H]5CC[C@]43C)[C@@H]12 | 64.8% | 105% | 90.6% | 95.4% | 84.6% | 68.4% | 98.2% | 75.2%
2 | Cc1ccc(C(=O)/C(=C\c2ccc([N+](=O)[O-])cc2)S(=O)Cc2ccc(Cl)cc2)cc1 (stereo not given) | -19.1% (active) | 62% | 50.1% | 7.46% (active) | 15.2% | -50.1% (active) | 58.8% | 46.6%
3 | O=C(/C=C/c1ccc(F)cc1)c1ccc(NC(=O)N2CCN(c3cc4c(cc3F)c(=O)c(C(=O)O)cn4C3CC3)CC2)cc1 | 93.6% | 75.7% | 95.3% | 92% | 96.9% | 57.1% | 103% | 100%
4 | CN(C)CC(O)c1ccc(/C=C/c2ccc(Cl)cc2)cc1 (stereo not given) | 30.9% | 78.8% | -48.2% (active) | -68.7% (active) | -81.6% (active) | -58.3% (active) | -69% (active) | -91.5% (active)
5 | CNCCOc1nc2c3cnccc3cc(-c3cc(OC)c(OC)c(OC)c3)c2c2ccncc12 | -12.4% (active) | -45.5% (active) | -90.1% (active) | 3.63% (active) | -0.459% (active) | -89.9% (active) | -77% (active) | 5.03% (active)
6 | COc1ccc(N2CCN(c3ccc(NC4=C(Cl)C(=O)c5ncccc5C4=O)cc3)CC2)cc1 | 33.2% | 47.8% | -4.96% (active) | 15.9% | 8.91% (active) | 15.9% | 80.8% | 63.8%
7 | COc1cc(/C=C\c2cc(OC)c(OC)c(OC)c2)cc(N)c1OC | 82.8% | 75.9% | 1.87% (active) | 75% | 85.4% | 79.1% | 73.1% | 54.9%
8 | CCN1Cc2nc3sc(C)c(C)c3c(=O)n2C=C1C | 37.1% | -5.48% (active) | 48.1% | 15.6% | -41.8% (active) | -24.9% (active) | 81.2% | 14.5%
9 | O=C(C1CCC1)N1N=C(c2ccc(-n3ccc(C(F)(F)F)n3)cc2)CC1c1ccc[nH]1 (stereo not given) | 78% | 119% | 99.7% | 103% | 91.9% | 94.4% | 113% | 89.7%
10 | CCCCCN1C=C/C(=C\C(=O)N(C)c2ccc(Oc3ccccc3)cc2)c2ccccc21 | 54.1% | 91.4% | 91.4% | 84.3% | 66.7% | 58.7% | 86.7% | 90.5%
11 | NS(=O)(=O)c1ccc(CCN2C(=O)C=CC2=O)cc1 | 99.5% | 111% | 108% | 106% | 94.4% | 99.7% | 95.2% | 104%
12 | O=C(Nc1cccc(C(=O)N2CCc3ccc(Cl)cc32)c1)c1ccco1 | 33.6% | 37.2% | -2.72% (active) | 29.8% | 21.6% | 18.9% | 68% | 33.6%
13 | CCOC(=O)C1=C(CCl)NC(=O)NC1c1ccc2c(c1)OCO2 (stereo not given) | 31.3% | 32.4% | 35.7% | 26.7% | 9.21% (active) | 8.65% (active) | 83.1% | 84.3%
14 | O=C(O)c1ccc(NCc2cn(-c3ccc(C(F)(F)F)cc3)nc2-c2ccc(C(=O)O)cc2)cc1 | 100% | 108% | 102% | 110% | 96% | 109% | 107% | 104%
15 | CC/C(=C\c1ccc(OC)cc1)C(=O)c1ccc(OC)cc1 | 85.8% | 135% | 73.1% | 94.2% | 107% | 90.8% | 93.5% | 96.3%
16 | COc1cccc(-c2nc3occn3c2-c2ccnc(NCCCNS(=O)(=O)c3ccc(C(F)(F)F)cc3)n2)c1 | 39.1% | 93.4% | 76.3% | 124% | 79.8% | 83.9% | 124% | 91.5%
17 | Cn1ccnc1C(=O)/C=C/c1ccc(CC(=O)Nc2ccc(F)cc2)cc1 | 28.8% | 23.6% | 19.7% | 10.1% | 28% | 4.94% (active) | 85.4% | 6.52% (active)
18 | NS(=O)(=O)c1ccc(CCN2C(=O)C3C(C2=O)C2(Cl)C(Cl)=C(Cl)C3(Cl)C2(Cl)Cl)cc1 (stereo not given) | 94.4% | 94.8% | 108% | 105% | 92.5% | 94% | 93.8% | 105%
19 | O=C(CNCCN1CCOCC1)N1c2cccc3cccc(c23)N(C(=O)CNCCN2CCOCC2)C1c1cn(-c2ccccc2)nc1-c1cccc([N+](=O)[O-])c1 | 77.6% | 89.7% | 80.1% | 83.2% | 36.9% | 50.7% | 35.4% | 98.8%
20 | C=C(CBr)[C@@H]1CC[C@]2(COC(C)=O)CC[C@]3(C)[C@H](CC[C@@H]4[C@@]5(C)CCCNC(C)(C)[C@@H]5CC[C@]43C)[C@@H]12 | 25.9% | 36.2% | 54.5% | 31.5% | 21.5% | 15.3% | 50.8% | 41.9%
21 | O=C1Nc2cc(-c3ccc(NC(=O)C4CC4)cc3)ccc2/C1=C/c1ccc[nH]1 | 21.7% | 104% | 99.9% | 113% | 12.8% | 104% | 111% | 39.8%
22 | COc1ccccc1/C=C1\Oc2cc(OCCN3CCCC3)ccc2C1=O | 90.1% | 84.2% | 94% | 74% | 68.1% | 47.1% | 75.8% | 88.8%
23 | O=C1Nc2cc(-c3ccc(NS(=O)(=O)c4ccccc4)cc3)ccc2/C1=C/c1ccc[nH]1 | 18.5% | 24.6% | 88.2% | 84.9% | 6.53% (active) | 82% | 91.6% | 46.7%
24 | C[C@H]1[C@H](C)CC[C@]2(C(=O)NCC#CCN3CCN(C)CC3)CC[C@]3(C)C(=CC[C@@H]4[C@@]5(C)Cc6c([nH]c7ccccc67)C(C)(C)[C@@H]5CC[C@]43C)[C@H]12 | 76.7% | 99.6% | 52.2% | 57.5% | 41.3% | 25.8% | 76.6% | 75.2%
25 | CC(C)(C)c1ccc(NS(=O)(=O)c2ccc3nc(NC(=O)c4cnccn4)[nH]c3c2)cc1 | 25.6% | 26.6% | -41% (active) | 18.1% | 18% | 25.4% | 70.2% | 16.6%
26 | CC(C)N1C(=O)/C(=C2\SC(=S)N(C(C)C)C2=O)SC1=S | 82.8% | 98.7% | 100% | 94.9% | 96.8% | 95% | 98.3% | 99.9%
27 | O=C(Nc1ccc(Cl)cc1)c1cc(NCc2cc(O)ccc2O)ccc1O | 42.6% | 35.8% | 103% | 89.9% | 65.6% | 91.3% | 102% | 76.8%
28 | N#CC(C(=O)/C(=N/NC(=O)c1ccccc1O)C(C#N)c1ccccc1)c1ccccc1 (stereo not given) | 24.9% | 44.2% | 24.1% | 80.2% | 55.3% | 14.7% | 85.9% | 46.5%
29 | O=S(=O)(NCCNc1nccc(-c2c(-c3cccc(F)c3)nc3sccn23)n1)c1ccc(Br)cc1 | 30.5% | 63.3% | 21.3% | 54.8% | 23.5% | 33.9% | 79.5% | 42.5%
30 | CC(Sc1nc2ccccc2c(=O)n1CCc1ccc(S(N)(=O)=O)cc1)C(=O)Nc1ccc(Cl)cc1 (stereo not given) | 67.6% | 102% | 98.7% | 98.1% | 84.6% | 79.9% | 103% | 97.5%
